PubChem BioAssay AID1430 (University of Pittsburgh Molecular Library Screening Center, 2008)
In all, about 220,000 compounds went through this assay and about 240 (0.11%) were called active. Only a selection was taken, and actives are over-represented in it overall. Values without a mark were called inactive.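 Rule for the calls: active = inhibition of 50% or more in the single-dose primary screen; inactive = inhibition below 50%.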

test system: hexokinase 1 [Trypanosoma brucei]; experiment: Trypanosoma brucei hexokinase 1 inhibitors, primary screen, biochemical, G6PDH-coupled NADH absorbance, MLSCN library (AID 1430); details: recombinant TbHK1, G6PDH-coupled NADH A340; at 10 µM; stronger effect = higher value

Row | SMILES | inhibition
1 | Cc1c(C(N)=O)sc2ncn(CCOc3ccccc3)c(=O)c12 | -3.42%
2 | Nc1nnc(SCC(=O)NC2CCCc3ccccc32)s1 (centres undefined) | -14.9%
3 | COC(=O)c1ccc(NC(=S)NN2CCOCC2)cc1 | 0.284%
4 | Cc1ccc(C2=N/C(=C\c3ccc(OS(=O)(=O)c4ccc(C)cc4)cc3)C(=O)O2)cc1 | 2.44%
5 | COc1cccc(CC2(CO)CCCN(Cc3nc(-c4cccs4)oc3C)C2)c1 (centres undefined) | 6.9%
6 | COCCNC(=O)c1ccc(-n2c(SCc3cccnc3)nc3ccccc3c2=O)cc1 | -6.28%
7 | COC(C[C@H](O)CC(=O)COCc1ccccc1)OC | -5.95%
8 | CC(=O)Nc1ccc(NC(=O)C(C)OC(=O)c2ccccc2C(=O)c2ccc(Cl)c([N+](=O)[O-])c2)cc1 (centres undefined) | -6.27%
9 | CCN(/N=C/c1ccc(N(C)C)cc1)c1nc2ccccc2[nH]1 | -4.95%
10 | COC(=O)C1CCN(C(=O)c2cc(=O)[nH]c3ccccc23)CC1 | -8.77%
11 | COC(=O)c1c(NC(=O)CCCC(=O)O)sc2c1CCCCC2 | -10.9%
12 | O=S(=O)(NC1CCCCC1)c1ccc(F)c2ccccc12 | 2.7%
13 | O=C(NCCN1CCOCC1)c1cc(Sc2cccc(Cl)c2)nc2ccccc12 | -12.6%
14 | O=C(Oc1ccccc1Cl)c1ccc(N2CCOCC2)c([N+](=O)[O-])c1 | -7.89%
15 | Cc1ccc(NC(=O)Cn2c(=O)n(CCC(=O)NC3CCN(Cc4ccccc4)CC3)c(=O)c3ccccc32)cc1 | 1.82%
16 | O=S(=O)(Nc1ccc2cn[nH]c2c1)c1ccccc1 | -2.67%
17 | CC1(C)OC(=O)C(=CNC(CO)C(=O)O)C(=O)O1 (centres undefined) | 2.5%
18 | COc1cc(/C=C2\SC(=S)N(Nc3ncc(C(F)(F)F)cc3Cl)C2=O)cc(OC)c1OC | -3.09%
19 | O=C(Nc1ccccc1)c1cc2ccccc2[nH]1 | -8.21%
20 | CC(C)(C)c1ccc(C(=O)NCc2nnc(SCC(=O)N3CCCc4ccccc43)n2-c2ccccc2)cc1 | -3.07%
21 | Cc1ccc(S(=O)(=O)NC(=O)Nc2nc(-c3ccc(F)c(F)c3)cs2)cc1 | -8.79%
22 | CCc1cccc2c3c([nH]c12)C(CC)(CC(=O)O)OCC3 (centres undefined) | -3.41%
23 | O=C(NCCc1ccccc1)C1CCC(Cn2c(=O)c3ccccc3n(Cc3cccnc3)c2=O)CC1 (centres undefined) | -9.56%

Row | SMILES | inhibition
24 | Cc1ccc(NC(=O)Nc2cc(-c3ccccc3)nn2C)cc1Cl | -21.8%
25 | O=C(CCC1CCCN(C(=O)Cc2ccc(F)cc2)C1)N1CCN(c2ccccn2)CC1 (centres undefined) | -6.3%
26 | O=C(O)c1cccnc1NC1CCCC1 | -18.1%
27 | Cc1ccc(NC(=O)C(=O)NCC2CCN(C(=O)c3cccc([N+](=O)[O-])c3)CC2)cc1 | -4.84%
28 | CCCc1nc(-c2cc3cc(C)ccc3[nH]c2=O)no1 | -10.1%
29 | CCOC(=O)/C(=N\Nc1ccccc1Cl)N(C)C1CCS(=O)(=O)C1 (centres undefined) | -29.3%
30 | O=C(NN=C1CCC(=NNC(=O)c2cccnc2)CC1)c1cccnc1 | -1.3%
31 | OCCCNC(c1ccccc1)c1ccc(O)cc1 (centres undefined) | 0.734%
32 | COc1ccc(C(C#N)Nc2ccccc2C)cc1 (centres undefined) | 4.57%
33 | COc1ccc(/C=C/C(=O)Nc2c(C)nn(C)c2C)cc1COc1ccc(Br)cc1 | -11.6%
34 | Cc1ccc(CSc2nc3[nH]ncc3c(=O)[nH]2)cc1 | -4.89%
35 | O=C(COC(=O)/C=C/c1cn(-c2ccccc2)nc1-c1cccnc1)Nc1ccc(Cl)cc1Cl | -3.93%
36 | O=C1C(=O)N(c2ccccc2)c2ccccc21 | -11.4%
37 | Cc1ccc(-c2nc(SCC(=O)Nc3ccccc3OC(F)F)c3c(C)c(C(=O)O)sc3n2)cc1 | -36.7%
38 | S=C(NCc1ccc2c(c1)OCO2)NCc1ccco1 | -4.45%
39 | CCOC(=O)CSC1=N/C(=C/c2ccc(-n3cncn3)cc2)C(=O)N1C(C)=O | -7.02%
40 | O=C1NC(c2cccc(Cl)c2)Nc2ccccc21 (centres undefined) | -2.98%
41 | COC(=O)C(C(=O)Nc1cccc(C)n1)C1CCCCCC1 (centres undefined) | 5.11%
42 | OCCn1c(-c2ccccc2)csc1=Nc1ccccc1 | -11.3%
43 | O=C(c1ccc(N2CCOCC2)c([N+](=O)[O-])c1)N1CCN(S(=O)(=O)c2cccs2)CC1 | -0.582%
44 | COC(=O)Nc1ccc(S(=O)(=O)N2CCN(CCN3C(=O)C4C5C=CC(C5)C4C3=O)CC2)cc1 (centres undefined) | 1%
45 | Cc1nc2nc[nH]n2c(=O)c1C/C=C/c1ccccc1 | -2.13%
46 | Cc1cccc(C)c1NC(=O)C(c1ccccc1)N1CC(=O)Nc2ccccc21 (centres undefined) | 3.26%

Row | SMILES | inhibition
47 | O=C(CSc1nnc2ccc(-c3ccncc3)nn12)N1CCCCC1 | -7.7%
48 | CC(=O)c1ccc(S(=O)(=O)Nc2ccc(C(=O)NCC(c3ccccc3)N(C)C)cc2)cc1 (centres undefined) | -5.8%
49 | CCOC(=O)N1CCC(C(N)=O)CC1 | 4.5%
50 | Cn1nc(C(F)(F)F)cc1-c1ccc(/C=C(\C#N)C(=O)c2cccc(C(F)(F)F)c2)s1 | 20.2%
51 | COC(=O)NNC(=O)C1CCC(C)CC1 (centres undefined) | -0.712%
52 | Cc1ccc(-n2c(C)cc(C(=O)CSc3nnc4ccccn34)c2C)cc1 | -7.8%
53 | CCOc1ccccc1C(=O)NC1CC2CCCC(C1)N2Cc1ccccc1 (centres undefined) | 3.91%
54 | CC(=O)Nc1ccc(Nc2c([N+](=O)[O-])cc(S(C)(=O)=O)cc2[N+](=O)[O-])cc1 | -2.68%
55 | CCN(CC(=O)Nc1ccc(Cl)c(S(=O)(=O)N(C)C)c1)Cc1nc2ccccc2c(=O)[nH]1 | -2.75%
56 | CC(C)CNC(=O)COC(=O)/C=C/c1ccco1 | -4.39%
57 | COc1ccc(CN(C)Cc2nc3cc(OC)c(OC)cc3c(=O)[nH]2)c(OC)c1 | 1.93%
58 | COC(=O)c1ccc(/C=N/OCC(=O)Nc2cc(F)ccc2F)cc1 | -4.64%
59 | O=C(/C=C/c1ccccc1)Oc1coc(CSc2ncccn2)cc1=O | -1.22%
60 | Fc1ccc(/C=N/Nc2nc(-c3cccnc3)nc3ccccc23)cc1 | -55.8%
61 | CC12C(=O)N(c3ccccc3)C(=O)C1C(c1ccccc1)N1CCCN12 (centres undefined) | -4.21%
62 | S=c1nccc(-c2cc(Cl)sc2Cl)[nH]1 | -7.08%
63 | N#Cc1c(N)nc2c(c1N)CC(C(F)(F)F)O2 (centres undefined) | 4.59%
64 | C[n+]1ccccc1C1CCCC/C1=N\Nc1ccc([N+](=O)[O-])cc1[N+](=O)[O-] (centres undefined) | -18.3%
65 | O=C(OCC(=O)N1CCOCC1)c1ccc(N2CCOCC2)c([N+](=O)[O-])c1 | -6.48%
66 | CCCN1CNC(=S)N(CCc2ccccc2)C1 | -4.25%
67 | COc1ccccc1NC(=O)C1CCCN(c2cc(C)nc3ncnn23)C1 (centres undefined) | -1.1%
68 | COc1ccc(OC)c(NC(=O)N[C@H](Cc2ccccc2)C(=O)NN)c1 | -2.36%
69 | O=C(CCN1C(=O)C2C3C=CC(C3)C2C1=O)Nc1ccccc1F (centres undefined) | -3.82%

Row | SMILES | inhibition
70 | Cc1ccc(SC(=O)COc2ccc(C)c(C)c2)cc1 | 7.35%
71 | CCOC(=O)C1(Cc2ccc(Cl)cc2)CCN(C(=O)C2=NNC(=O)CC2)CC1 | -7.3%
72 | CN(C)c1ccc(C=C2C(=O)OC3(CCCC3)OC2=O)cc1 | -24.4%
73 | COc1ccc(C(=O)NC2(C(F)(F)F)NC(=O)N(CCCc3ccccc3)C2=O)c(OC)c1OC (centres undefined) | -4.23%
74 | COc1cc(Cl)c(C)cc1NC(=O)[C@@H]1CCCN1C(=O)c1cccs1 | -2.99%
75 | C=CCN1C=C2C(=O)C(C)(OC(=O)CCc3ccccc3)C(=O)C=C2C=C1c1ccc(C#N)cc1 (centres undefined) | -9.51%
76 | CC1(C)CC(=O)C=C(NCCCN2CCCC2=O)C1 | 0.498%
77 | Cc1nc(-c2ccc(Cl)cc2)sc1C(=O)NN | -13%
78 | N#Cc1ccc(Oc2ccc(C(F)(F)F)cc2NC(=O)c2ccc(F)cc2)cc1 | -2.47%
79 | CC(C)[C@H](NC(=O)c1ccc(F)cc1)C(=O)OCC(=O)NC(=O)c1cccn1C | -0.221%
80 | Cc1csc(=Nc2ccccc2)n1CCO | -4.03%
81 | O=C(c1ccncc1)c1ccc([N+](=O)[O-])cc1 | -1.97%
82 | C=CCn1c(COc2ccc(F)cc2)nnc1SCC(=O)Nc1cccc(S(N)(=O)=O)c1 | -3.84%
83 | Cc1[nH]n(C)c(=O)c1N=Nc1ccc(S(C)(=O)=O)cc1 | -42.5%
84 | Cc1ccc(C)c(NC(=S)NNC(=O)c2csc(C)c2)c1 | 3.89%
85 | O=C(CN1C(=O)C2C3C=CC(C3)C2C1=O)NCC1COc2ccccc2O1 (centres undefined) | -4.57%
86 | COc1cccc(/C=N/Nc2ncc(C(F)(F)F)cc2Cl)c1O | 73.5% (active)
87 | Cc1ccc(S(=O)(=O)N(C)C)cc1NC(=O)/C=C/c1cccs1 | 5.08%
88 | Cc1ccc2[nH]c(C)c(CCNC(=O)NC3CCCCC3)c2c1 | -1.75%
89 | Cc1ccc(SC(C)C(=O)NCc2ccc(F)cc2)cc1 (centres undefined) | 4.64%
